From article PMC5540273 (PLoS ONE, 2017)
Where “and” joins values, the source holds several entries; their conditions need not be identical. Equal values may be shown once. Read-outs that look alike come from different tables or passages of the source.

Experiments:
[1] = system: WNK4; details: concentration: 1 μM, replicates: in singlicate; n = 1
[2] = system: T1, YANK1; details: concentration: 1 μM, replicates: in singlicate, n = 1
T1 construct: gene STK32A

[3] = system: T2, YANK2; details: concentration: 1 μM, replicates: in singlicate, n = 1
T2 construct: gene STK32B

[4] = system: T3, YANK3; details: concentration: 1 μM, replicates: in singlicate, n = 1
T3 construct: gene STK32C

[5] = system: T4, YES; details: concentration: 1 μM, replicates: in singlicate; n = 1
T4 construct: gene YES1

[6] = system: T5, YSK1; details: concentration: 1 μM, replicates: in singlicate; n = 1
T5 construct: gene STK25

[7] = system: T6, YSK4; details: concentration: 1 μM, replicates: in singlicate, n = 1
T6 construct: gene MAP3K19

[8] = system: ZAK; details: concentration: 1 μM, replicates: in singlicate, n = 1
[9] = system: ZAP70; details: concentration: 1 μM, replicates: in singlicate, n = 1
[10] = system: T7, p38-alpha; details: concentration: 1 μM, replicates: in singlicate, n = 1
T7 construct: gene MAPK14
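Further: KINOMEscan kinase panel screen.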

Row | SMILES | %Inh [1] | %Inh [2] | %Inh [3] | %Inh [4] | %Inh [5] | %Inh [6] | %Inh [7] | %Inh [8] | %Inh [9] | %Inh [10] | %Inh ([2]; 1 µM) | %Inh ([3]; 1 µM) | %Inh ([4]; 1 µM) | %Inh ([7]; 1 µM) | %Inh ([8]; 1 µM) | %Inh ([9]; 1 µM) | %Inh ([10]; 1 µM)
1 | CS(=O)(=O)CCNCc1ccc(-c2ccc3ncnc(Nc4ccc(OCc5ccccc5)c(Cl)c4)c3c2)o1.Cl [GW574783] | 22% | 0% | 24% | 8% | 1% | 0% | 2% | 0% | 0% | 0% | – | – | – | – | – | – | –
2 | Cl.c1ccc(Cn2ncc3cc(Nc4ncnc5ccccc45)ccc32)cc1 [GW273749] | 0% | 6% | 0% | 0% | 16% | 17% | 30% | 0% | 0% | 10% | – | – | – | – | – | – | –
3 | FC(F)(F)c1cc(Nc2nccc(-c3c(-c4ccc(Cl)cc4)nn4ncccc34)n2)ccc1Cl [GW829351] | 0% | 0% | 0% | 4% | 0% | 0% | 0% | 0% | 0% | 43% | – | – | – | – | – | – | –
4 | COc1ccc(-c2nc3n(c2-c2ccncc2)CCC3)cc1 [SKF-104493] | 17% | – | – | – | 0% | 0% | – | – | – | – | 0% and 10% | 13% and 0% | 0% and 4% | 0% and 100% | 0% and 8% | 0% and 8% | 80% and 97.8%
5 | COc1ccc(NC(=O)c2ccc(-c3cc(-c4nnc(C)o4)ccc3C)cc2)cc1 [GW595885] | 34% | 16% | 7% | 0% | 16% | 0% | 34% | 2% | 0% | 97.7% | – | – | – | – | – | – | –
6 | Clc1cc(Nc2ncnc3cc[nH]c23)ccc1OCc1ccccn1 | 25% | 12% | 3% | 51% | 0% | 0% | 34% | 18% | 0% | 18% | – | – | – | – | – | – | –
7 | CSc1ccc(NC2=C(c3ccccc3Cl)C(=O)NC2=O)cc1 [SB-342411] | 0% | 12% | 0% | 9% | 9% | 60% | 0% | 20% | 0% | 0% | – | – | – | – | – | – | –
8 | CC(C)N1CCC(n2cnc(-c3ccc(F)cc3)c2-c2ccnc(N)n2)CC1 [SB-223132] | 0% | 0% | 16% | 0% | 0% | 0% | 0% | 8% | 5% | 96.8% | – | – | – | – | – | – | –
9 | FC(F)(F)c1ccc(-c2cc(-c3c[nH]nc3-c3ccccn3)ccn2)cc1 [GW599550] | 42% | 98.8% | 10% | 0% | 6% | 20% | 28% | 24% | 0% | 28% | – | – | – | – | – | – | –
10 | Nc1nccc2scc(-c3ccc4c(c3)CCN4C(=O)Cc3cc(F)ccc3F)c12 [GSK2587663] | 5% | 26% | 0% | 20% | 10% | 11% | 32% | 9% | 0% | 0% | – | – | – | – | – | – | –
11 | c1ccc(-c2ccc3c(-c4ccnc(Nc5ccc6c(c5)OCCO6)n4)cnn3n2)cc1 [GW818941] | 0% | 0% | 13% | 0% | 5% | 0% | 0% | 10% | 20% | 0% | – | – | – | – | – | – | –
12 | Nc1nc(-c2ccc3c(N)n[nH]c3c2)cc(N2CCCCC2)n1 [GSK2228768] | 0% | 0% | 0% | 0% | 0% | 1% | 0% | 0% | 0% | 0% | – | – | – | – | – | – | –
13 | COc1ccc(NC(=O)Nc2ccc(C)c(-c3ccc(C(=O)Nc4ccncc4)cc3)c2)cc1 [GSK1398475] | 0% | 0% | 0% | 7% | 13% | 13% | 9% | 6% | 0% | 60% | – | – | – | – | – | – | –
14 | CN1CCC(n2cnc(-c3ccc(F)cc3)c2-c2ccnc(NC3CCNCC3)n2)CC1 [SB-229482] | 0% | 0% | 2% | 1% | 0% | 0% | 0% | 4% | 0% | 89% | – | – | – | – | – | – | –
15 | COc1cc2c(Nc3cccc(NC(=O)c4ccccc4)c3)ncnc2cc1OCCCN1CCOCC1 [GSK223810] | 0% | 7% | 0% | 2% | 15% | 12% | 36% | 0% | 0% | 81% | – | – | – | – | – | – | –
16 | Cc1cc(N2CCC(NS(=O)(=O)c3ccc(F)cc3)CC2)nc(Nc2cccc(C#N)c2)n1.O=C(O)C(F)(F)F [GSK1653537] | 0% | 2% | 1% | 29% | 0% | 22% | 0% | 0% | 0% | 0% | – | – | – | – | – | – | –
17 | Cl.Cn1ccc(-c2cccc(Nc3ccnc4cc(-c5nccs5)ccc34)c2)n1 [GW525701] | 66% | 0% | 10% | 0% | 21% | 17% | 41% | 0% | 74% | 9% | – | – | – | – | – | – | –
